This is a sample that favours compounds with a hit; in the whole collection about 5.7% have one here.
HEK293 tox: cytotoxicity in counter-screen for GLP-1R inverse agonists. HEK293 cAMP-luciferase reporter cells, luminescence, 24 h. Potency, µM (titrated, usually from 38.3 µM), without a hit: at the top dose activity change, negative = inhibition, most hits filed as inhibitors. actives 0.13% (n = 410,000). AID 624418;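 note: loss of luciferase light is scored as toxicity; potency is the fitted concentration of half-maximal effect; % is set by controls: 0 for no effect and ±100 for the full control effect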
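Compound-treated cells are incubated 24 hr at 37 deg C under 5% CO2 after a 12 hour attachment period, then luciferase detection reagent is added and luminescence is measured following 12 min at room temperature; lowered signal indicates toxicity.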
ClpP mod: qHTS Assay for Activators of ClpP | ATP-dependent Clp protease proteolytic subunit (Bacillus subtilis (strain 168)), P80244 | purified B. subtilis ClpP, FRET peptide cleavage, 20 min | Potency, µM (highest dose often 57.5 µM), without a hit: at the highest dose activity change, negative = active | actives 1.9% (n = 340,000); active = well fitted falling curve with a large enough effect; inconclusive = small, poorly fitted or top-dose-only effect; inactive = no such curve, though single readings can be large or run the other way; note: potency is the fitted concentration of half-maximal effect; the source files actives as falling curves though it sought activators and does not explain the sign; nearly all actives have a fitted effect of over 65% in size
Target sequence (P80244 whole entry, looked up): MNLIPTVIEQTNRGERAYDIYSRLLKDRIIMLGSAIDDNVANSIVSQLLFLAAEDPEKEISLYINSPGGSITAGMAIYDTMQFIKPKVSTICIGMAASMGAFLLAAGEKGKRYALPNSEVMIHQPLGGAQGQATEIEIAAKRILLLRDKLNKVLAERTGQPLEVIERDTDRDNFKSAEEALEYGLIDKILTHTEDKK
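Purified B. subtilis ClpP, 10 microg/mL final in Tris/HCl pH8 with KCl, BSA, glycerol and Tween-20, cleaved an Abz/nitrotyrosine-quenched decapeptide. Fluorescence (ex 320, em 430) was read at 0 and 20 min at room temperature. Delta was normalized to 5.8 microM ADEP and DMSO/no-enzyme controls.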
GLP-1R inv ag: inverse agonists of human GLP-1 receptor; P43220; HEK293 GLP-1R CRE-luciferase, luminescence, 24 h; GLP-1R form is constitutively active; Potency, µM (titrated, usually from 38.3 µM), for inactives: top-dose activity change, negative = inhibition, hits mostly inhibitors; actives 1.6% (n = 410,000); AID 624417; note: potency is the fitted concentration of half-maximal effect; % is set by controls: 0 for no effect and ±100 for the full control effect; nearly all actives have a fitted effect of over 55% in size
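GLP-1R inverse agonism mode: basal reporter luminescence in engineered HEK293 cells measured after one day of compound exposure at 37 deg C, with a 12 min room-temperature detection step.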
D3 ag: activates the human D3 dopamine receptor. P35462. D3R DiscoveRx beta-arrestin cells, luminescence, 90 min. max activation, %. actives 0.58% (n = 410,000); in the data active = max activation above about 30%; note: 0% is about no effect
Target sequence (P35462 whole entry, looked up): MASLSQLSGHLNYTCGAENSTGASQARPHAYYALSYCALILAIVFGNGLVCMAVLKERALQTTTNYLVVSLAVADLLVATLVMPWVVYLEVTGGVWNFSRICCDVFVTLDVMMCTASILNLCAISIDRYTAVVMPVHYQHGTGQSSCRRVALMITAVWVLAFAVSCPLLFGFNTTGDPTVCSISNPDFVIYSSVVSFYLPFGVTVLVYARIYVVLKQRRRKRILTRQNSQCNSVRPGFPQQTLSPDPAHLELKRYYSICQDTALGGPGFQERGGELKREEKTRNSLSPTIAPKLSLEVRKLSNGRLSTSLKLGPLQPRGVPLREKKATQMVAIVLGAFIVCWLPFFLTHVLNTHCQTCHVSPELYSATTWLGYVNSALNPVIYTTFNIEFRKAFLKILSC
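Agonist mode: compounds and dopamine controls were applied to plated cells for 90 min at 37 degrees C after an overnight attachment at 1500 cells/well. Luminescent read-out followed 30 - 60 minutes at room temperature with DiscoveRx detection reagent.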
GLP1R ag: agonists of human GLP-1 receptor; P43220; HEK293 GLP-1R CRE-luciferase, luminescence, 4-6 h; cells express a hypersensitive GLP-1R form; Potency, µM (series often up to 45.6 µM), for the others: top-dose activation, most hits filed as activators; actives 0.007% (n = 380,000); AID 624172; note: potency is the fitted concentration of half-maximal effect; % of control where 0% means no effect
D3 antag: blocks the human D3 dopamine receptor. max response, negative = inhibition, %. D3R cells, DiscoveRx beta-arrestin luminescence, antagonist mode; stronger effect = lower value. P35462. actives 2.5% (n = 360,000); in the data active = max response below about -50%; inconclusive = no clear call, values can overlap the other calls; note: % is set by controls: 0 for no effect and ±100 for the full control effect
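Cells plated overnight at 1500 cells/well, then exposed to library compounds with dopamine controls for 90 minutes at 37 degrees C. DiscoveRx reagent added for 30–60 minutes at room temperature; luminescence read, quantitative HTS format.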
* = called active by the depositor; ? = inconclusive; nt = no result given. Unless noted, calls come from the whole dose curve; as a rule, active = well fitted curve in the direction sought with a large enough effect; inconclusive = small, poorly fitted or top-dose-only effect, or another doubt; inactive = no such curve, though single readings can be large; an effect the other way counts as inactive or inconclusive.

SMILES	HEK293 tox	ClpP mod	GLP-1R inv ag	D3 ag	GLP1R ag	D3 antag
CCCCn1c(NC(=O)CC)c(C#N)c2nc3ccccc3nc21	16.6%	15.8µM*	0.6%	3.7	0.1%	7.6
COc1ccc(NS(=O)(=O)c2cc(NC(=O)c3ccco3)ccc2N2CCCC2)cc1	-20.1%	-1.8%	0.0%	-5.5	-2.9%	-56.5*
C=CCSc1n[nH]c2nc3c(c(=O)n12)C1(CCCC1)Cc1ccccc1-3	28.8%	?	-8.2%	-8.3	-4.1%	-12.0
O=C(C1=C(O)C(=O)N(c2ncccn2)C1c1cccc(Cl)c1)c1ccco1 (stereo not given)	-10.2%	-1.0%	0.0%	-2.9	-6.3%	-74.5*
O=C(C1=C[C@H](c2ccc(C(F)(F)F)cc2)C[C@H](OCc2ccc(CO)cc2)O1)N1CCCCCCC1	-8.2%	0.8%	?	0.0	2.2%	-72.3*
COc1ccc(C(CNC(=O)c2ccc(Cl)c(NC(=O)c3cccs3)c2)N2CCCC2)cc1 (stereo not given)	-14.5%	-2.7%	?	-30.1	2.8%	-68.4*
O=C(Nc1ccc(Cl)cc1)c1ccc(-n2cnnc2)cc1	-4.6%	-3.1%	3.9%	-5.9	nt	nt
COc1ccc(CNS(=O)(=O)CCNCc2ccccc2OC)cc1	0.9%	-0.5%	6.4%	-28.0	13.7%	-9.4
CCOC(=O)c1nnn(-c2nonc2N)c1-c1ccc(OC)cc1	25.3%	-6.1%	-34.4%	2.6	32.7%	-54.5*
Cn1c(-c2ccc(Cl)cc2)cnc1N	7.0%	-1.6%	-5.2%	-1.7	-12.1%	-28.0
O=C1CC2(CCN(C(=O)c3ccc(Br)cc3)CC2)Oc2ccccc21	12.7%	31.6µM*	?	-13.2	-4.4%	-4.3
COc1ccccc1N1C(=O)c2ccccc2NC1c1cc(OC)c(OC)c(OC)c1 (stereo not given)	-9.3%	nt	17.4%	-4.2	13.1%	-10.5
COc1ccc(CCC(C)NC2CCCCCCC2)cc1 (stereo not given)	22.9%	-1.1%	?	-11.0	1.0%	-67.2*
Cn1c2ccccc2c2ncn(CCN3CCOCC3)c(=O)c21	-2.3%	31.6µM*	16.7%	-2.9	4.1%	-16.1
COc1ccccc1NS(=O)(=O)c1cc(C(=O)NCC(c2ccco2)N(C)C)ccc1C (stereo not given)	-1.4%	-1.2%	?	-29.0	8.0%	?
COc1ccccc1NNC(=O)c1cc(C(C)(C)C)nn1Cc1ccccc1	-14.5%	nt	?	7.3	11.3%	23.2
COc1ccccc1CCNC(=O)Cc1ccc(NC(=O)N2CCSc3ncccc32)cc1	6.9%	-21.8%	3.7%	0.7	nt	nt
COc1ccc2ccccc2c1/C=N/NC(=O)c1ccc([N+](=O)[O-])cc1	-3.2%	1.1%	0.4%	-33.9	7.3%	-97.1*
COc1ccc(-c2csc(N(CCCN(C)C)C(=O)c3cccs3)n2)cc1	3.8%	-0.8%	-10.1%	-51.0	4.3%	-58.3*
O=C(O)CCn1cc(/C=C2/NC(=S)N(c3ccccc3)C2=O)c(-c2ccccc2)n1	?	12.6µM*	-5.4%	-6.7	2.3%	0.0
CCn1cc(C(=O)OCC(=O)Nc2cc(Cl)ccc2OC)c(=O)c2ccc(C)nc21	3.0%	-2.1%	5.4%	-2.8	-3.5%	nt
Cc1ccc(S(=O)(=O)N2CCCCC2)cc1NC(=O)CSc1nnc(C2CC2)n1C	6.5%	-0.5%	-27.5%	-8.3	1.0%	-71.4*
CC(=O)N(CCOc1ccccc1)CCOc1ccccc1	-3.0%	-0.6%	?	5.4	18.1%	-14.5
Cn1cc(S(=O)(=O)c2ccccc2)c(=O)c2cc(F)c(N3CCOCC3)cc21	-1.8%	28.2µM*	28.5%	2.8	7.8%	-3.4
O=C(CCN1CCc2ccccc2C1)c1ccc2c(c1)OCCO2	?	-11.5%	-25.3%	-8.3	-11.2%	-88.4*
SMILES	HEK293 tox	ClpP mod	GLP-1R inv ag	D3 ag	GLP1R ag	D3 antag
CCCCOC(=O)CSc1nnc(-c2ccc(Cl)cc2Cl)o1	3.6%	-1.5%	0.8%	-2.0	-10.4%	-51.8*
CCCCN1C2CCCC1CC(NC(=O)c1ccccc1Cl)C2 (stereo not given)	0.2%	-0.4%	7.5%	-9.8	4.5%	11.4
COCCNC(=O)c1ccc2c(=O)n(CCOC)c(=O)[nH]c2c1	-1.5%	25.1µM*	8.0%	-3.6	-13.1%	3.9
CCCN1CNc2c(c(=O)[nH]c(=S)n2CCc2cccc(Cl)c2Cl)C1	nt	-3.7%	nt	nt	nt	nt
CCc1cc2c(-c3ccccc3)cc(=O)oc2cc1OC(C)C(=O)NCC1CCC(C(=O)O)CC1 (stereo not given)	-27.4%	-19.9%	39.0%	43.6*	14.4%	114.3
COc1ccc(CCNC(=O)c2c(C)nn(-c3ccc(F)cc3)c2-n2cccc2)cc1OC	-20.8%	0.2%	?	4.6	10.2%	nt
COc1ccc(NC(=O)CSC2=Nc3ccccc3C3=NC(CCC(=O)NCc4ccco4)C(=O)N23)cc1 (stereo not given)	-10.3%	33.0%	-24.1%	7.6	nt	nt
C[C@H](NC(=O)[C@H](Cc1ccccc1)n1c(=O)[nH]c2ccccc2c1=O)C(=O)N1CCC(C(=O)O)CC1	1.3%	?	-5.8%	36.4*	-0.3%	-6.4
Cc1cccc(NC(=S)NC2CCCC2)c1C	-16.0%	-1.6%	-22.1%	3.1	10.1%	7.3
O=C(Cc1ccc([N+](=O)[O-])cc1)Nc1nnc(C2CC2)s1	14.9%	25.1µM*	16.0%	2.4	-12.8%	2.3
Nc1nc(NCCc2ccccc2)c2[nH]cnc2n1	nt	-0.8%	nt	nt	nt	nt
COCCn1c(=O)[nH]c2cc(C(=O)NCc3ccccc3)ccc2c1=O	6.7%	14.1µM*	3.0%	-5.5	0.6%	7.0
CSC(=NS(=O)(=O)c1ccccc1)NNC(=O)c1c(-c2c(Cl)cccc2Cl)noc1C	6.2%	-0.6%	-6.7%	1.7	-1.5%	0.9
Cc1cccc(NS(=O)(=O)c2ccccc2)n1	5.3%	20µM*	0.0%	13.2	-0.5%	12.6
CCC12CN3CC(C)(CN(C1)C3c1c[nH]c3ccccc13)C2=O (stereo not given)	-4.6%	0.8%	-13.2%	5.4	nt	nt
Cc1ccc(-c2nn(-c3ccccc3)c3[nH]c(=O)c(CNCc4ccccc4)cc23)cc1	-32.5%	?	?	-8.4	0.2%	-65.5*
COc1ccc(CNc2nc3ccccc3c3nc(-c4ccccc4)nn23)cc1	4.0%	28.2µM*	9.2%	-2.0	nt	nt
COc1cc(C(=O)N/N=C/c2cc([N+](=O)[O-])cs2)cc(OC)c1OC	1.0%	-0.8%	?	-17.6	12.4%	-50.1*
COc1ccc(S(=O)(=O)N(C)CC(=O)NCCN2CCOCC2)cc1	-12.8%	nt	8.1%	-0.9	6.8%	0.8

Assay outcomes from PubChem.
